Vaccinia mCherry: vaccinia inhibition (mCherry reporter); Vaccinia virus mCherry reporter infection, fluorescence; Potency, µM (doses to about 36.5 µM), inactives show at the highest dose activity change, negative = inhibition, hits mostly inhibitors; 0.63% of 310,000 active; AID 720579; calls by dose curve; tested in A549 cells; note: potency is the fitted concentration of half-maximal effect; nearly all actives have a fitted effect of over 35% in size
FMDV antiviral: blocks foot and mouth disease virus | 1.2% of 410,000 active | AID 1159524 | Potency, µM (series often up to 57.9 µM), without a hit: at the highest dose activity change, negative = inhibition, usual class: inhibitors | FMDV antiviral cell-based qHTS; calls by dose curve; tested in HEK293T cells; note: read-out not given here; potency is the fitted concentration of half-maximal effect; nearly all actives have a fitted effect of over 45% in size
Lassa entry inh: blocks Lassa virus binding to or entry into cells; AID 540256; Lassa virus pseudotype entry inhibition, cell reporter; 1.2% of 300,000 active; Potency, µM (top dose mostly 37.9 µM), without a hit: at the top dose activity change, negative = inhibition, hits mostly inhibitors; calls by dose curve; tested in HEK293 cells; note: potency is the fitted concentration of half-maximal effect; nearly all actives have a fitted effect of over 50% in size
VACV Venus inh: vaccinia inhibition (Venus reporter) | Vaccinia virus Venus reporter expression, fluorescence | Potency, µM (top dose mostly 36.5 µM), inactives show at the top dose activity change, negative = inhibition, usual class: inhibitors | 0.46% of 330,000 active; calls by dose curve; tested in A549 cells; note: potency is the fitted concentration of half-maximal effect; nearly all actives have a fitted effect of over 30% in size
HCMV inh: inhibitors of human cytomegalovirus; 4.5% of 410,000 active; HFF cells, HCMV-luciferase reporter, 72 h; hits give low values; activity change, negative = inhibition, % at 57.5 µM; AID 1259415; in the data active = activity change below about -60%; inconclusive = no clear call, values can overlap the other calls; inactive = above about -39%
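After 16 h attachment at 37C, HFF cells received test compound and HCMV-luciferase (1 PFU/cell); reporter luminescence read 72 h later, data normalized against buffer-only and known inhibitor Salinomycin.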
Marburg entry inh: Marburg virus entry inhibition | Potency, µM (highest dose often 37.8 µM), for the others: at the highest dose activity change, negative = inhibition, hits mostly inhibitors | Marburg virus pseudotyped entry inhibition, cell reporter | 1.8% of 300,000 active | AID 540276; calls by dose curve; tested in HEK293 cells; note: potency is the fitted concentration of half-maximal effect
Starred values were filed as active, the others as inactive; i = inactive; ? = inconclusive; . = no result shown; [ ] = dose if it differs, or a comment. An excerpt weighted towards active compounds, which were near 6.5% of everything screened. % is set by controls: 0 for no effect and ±100 for the full control effect.

SMILES	Vaccinia mCherry	FMDV antiviral	Lassa entry inh	VACV Venus inh	HCMV inh	Marburg entry inh
COc1cc(C2C(C#N)=C(N)Oc3c2ccc2ccccc32)ccc1OCC(=O)Nc1ccc(C)cc1 (stereo not given)	?	?	?	-23%	26	?
CC(=O)NC(c1cc(Cl)c2cccnc2c1O)C1CC1 (stereo not given)	.	0%	.	.	-97*	.
COc1ccccc1-c1nnc(C2CCN(C(=O)c3cccc(C)c3)CC2)o1	-14%	11%	3%[46.1 µM]	-10%	-65*	4%[46.1 µM]
COc1cccc(NC(=O)Nc2nc(SC)ns2)c1	?	-6%	15%[46.1 µM]	-15%	?	?
Cc1nc(CC(=O)c2ccc(O)cc2O)cs1	.	43%	?	.	17	19%
COc1ccc(Nc2nccc3c2cc(-c2ccccc2OC)n3C)cc1	.	.	.	.	-67*	.
Cc1ccc(NC(=O)c2ccc(C)c(S(=O)(=O)N3CCCCC3)c2)nc1	-1%	-24%	-10%	-13%	-26	?
Cc1ccc2occ(/C=N/NC(=O)c3ccncc3)c(=O)c2c1	.	1%	.	.	-31	.
CC(=O)N1c2ccc(S(=O)(=O)N3CCC(C(=O)Nc4cc(C)cc(C)c4)CC3)cc2CC1C (stereo not given)	.	-24%	.	.	-61*	.
O=C(COc1ccccc1F)NC1CC(=O)N(c2ccc3c(c2)OCCO3)C1 (stereo not given)	-1%	-17%	?	-1%	7	.
CC(=O)Nc1ccc(S(=O)(=O)NCCSCc2ccc(Cl)cc2Cl)cc1	?	0%	?	?	-67*	?
COc1ccc(OCCN2CCN(C(=O)c3ccc(OC)cc3)CC2)cc1	-9%	?	?	-11%	-90*	?
C[C@]12CC[C@H](O)C[C@H]1CCC1C2CC[C@]2(C)[C@@H](c3ccc(=O)oc3)C[C@H]3O[C@]132 (stereo not given in full)	1.3µM*	.	.	1.1µM*	.	.
CNc1nc(-c2ccccc2)c(-c2ccccc2)s1	i	.	.	-8%	.	.
O=S(=O)(c1ccc(Oc2ccc(Br)cc2)cc1)N1CCOCC1	.	?	?	?	-73*	?
COc1ccc(NC(=O)C2CCCN(CCCc3ccccc3)C2)cc1OCC(C)C (stereo not given)	.	-9%	.	.	-91*	.
Nc1c(Br)cc(Br)c2c1-c1ccc([N+](=O)[O-])cc1C2	i	-9%	17%	-13%	-80*	6%
CCCN(CCC)CC(O)Cn1c2ccccc2c2ccccc21 (stereo not given)	-4%	-5%	-9%[46.1 µM]	-7%	-29	7.1µM*
COc1ccc(-n2c(NCCN(C)C)nc3sc4c(c3c2=O)CCCCC4)cc1	i	-29%	-19%	-23%	-107*	23µM*
COC(=O)[C@@H]1[C@@H](CO)[C@@H]2Cn3c(ccc(Br)c3=O)[C@H]1N2C(=O)Cc1ccccn1	.	.	.	.	4	.
O=C(NCc1ccc2c(c1)OCO2)C1CCC(CNc2c(N3CCCC3)c(=O)c2=O)CC1 (stereo not given)	3%	-4%	.	-6%	-84*	-2%
O=C(C[C@H]1C[C@H](C(=O)N2CCOCC2)[C@@]2(CCC3CCCC3)c3[nH]c4cc(-c5ccco5)ccc4c3CCN2C1=O)NCCCn1ccnc1	-29%	-10%	.	10µM*	-90*	.
O=C(COC(=O)C12CC3CC(CC(C3)C1)C2)NCC1CCCO1 (stereo not given)	-8%	.	.	-11%	.	.
CCc1nnc2n1N(C(C)=O)C(c1ccc(C(C)(C)C)cc1)=C(C(C)=O)S2	?	?	11µM*	?	-98*	.
COc1c(CC=C(C)C)cc(C2CC(=O)c3c(O)cc(O)cc3O2)cc1CC=C(C)C (stereo not given)	-18%	?	.	-22%	-69*	.
SMILES	Vaccinia mCherry	FMDV antiviral	Lassa entry inh	VACV Venus inh	HCMV inh	Marburg entry inh
CCCCn1c(NC(=O)c2ccc(Br)o2)c(C(=O)OCC)c2nc3ccccc3nc21	-28%	-14%	-1%	2%	-71*	-7%[46.1 µM]
CCCCOc1ccc(Br)cc1CSC(=N)N	-26%	13µM*	?	-16%	-98*	?
Oc1c(C(c2ccccc2F)N2CCC3(CC2)OCCO3)sc2nc(-c3ccco3)nn12 (stereo not given)	-5%	12%	?	-3%	11	.
CCOc1ccc(NCc2cccn2-c2nnc(N3CCC(C(=O)NCc4cccc(OC)c4)CC3)s2)cc1	-25%	?	.	-27%	-84*	1%[46.1 µM]
Nc1nsc2ccccc12	?	.	?	?	-72*	?
C[C@]12CCC3C(CC[C@H]4C[C@@H](O)CC[C@]34C)C1CCC2=O (stereo not given in full)	7%	-28%	-9%[46.1 µM]	-7%	.	0%
CC(C)c1ccc(CN2CCN(C(=O)CSc3nnnn3C3CC3)CC2)cc1	.	?	.	.	-90*	.
O=C(O)c1cccc(-c2nc3ccccc3[nH]2)c1	-10%	?	1.4µM*	-16%	32	0.35µM*
COc1cc(CNc2ccc(N3CCCCC3)cc2)ccc1OCC(=O)NC(C)(C)C	?	?	?	15%	-86*	?
CSc1ccc(CN2CCC(CO)(Cc3ccc(Cl)cc3)CC2)cc1	-6%	?	13µM*	14%	-39	?
FC(F)Oc1ccc(NC(=S)NC2CCSc3ccccc32)cc1 (stereo not given)	-25%	0%	-23%	?	-82*	-29%
CCNC(=O)C1(C)CCN1CCS(=O)(=O)c1ccc(C)cc1 (stereo not given)	-8%	-13%	.	-4%	-102*	.
Cc1c2cnn(-c3ccccc3)c(=O)c2c(C)n1CC(=O)NCc1ccccc1	-1%	-19%	-3%[46.1 µM]	8%	-5	-15%[46.1 µM]
CC(=O)C1=C(c2cccc([N+](=O)[O-])c2)N(C(C)=O)n2c(nnc2-c2ccc(C)cc2)S1	-14%	-15%	20%[46.1 µM]	-4%	-38	.
O=C(c1ccc(S(=O)(=O)N2CCOCC2)cc1)N1CCN(c2ccc(F)cc2)CC1	.	-20%	-2%	1%	17	-8%
C/C(=N\Nc1ncc(Cl)cc1Cl)c1ccccn1	?	5.6µM*	?	16%	.	0.89µM*
O=C(CCc1ccccc1)NCc1ccncc1	.	-5%	.	.	32	.
COc1cccc(C(=O)OCC(=O)N2CCc3ccccc32)c1OC	i	28%	26%	-5%	-98*	?
Cc1ccc(C)c(N2CCN(S(=O)(=O)c3ccc(F)c(C(=O)Nc4ccc(Cl)cc4Cl)c3)CC2)c1	-16%	-11%	?	-12%	-22	.
COc1cc(/C=C2/C=Cc3ccccc32)ccc1N(C)C	-11%	.	.	-8%	.	.
Cc1ccc(CN2[C@H]3CCCC[C@@H]3OCCS2(=O)=O)cc1	i	.	.	-15%	.	.
CSc1ncccc1C(=O)NCc1ccc(C)cc1	?	3%	12%	10µM*	-27	13%
CCN=C1SC(CC(=O)NCCc2ccc(OC)c(OC)c2)C(=O)N1CC (stereo not given)	-3%	-11%	0%	?	91	5%

Screens deposited in PubChem BioAssay by National Center for Advancing Translational Sciences (NCATS).
